Sampled rows, rich in hits. Any-hit rate of the full collection: about 6.3%.
PMK inhibit: inhibitors of Streptococcus pneumoniae phosphomevalonate kinase; 65,000 compounds, 0.49% hits; AID 539; inhibition, % at 10 µM; purified PMK, PK/LDH-coupled NADH absorbance 340 nm;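 active = top-ranked compounds by inhibition in the single 10 µM screen, taking a fixed number of the strongest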;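 also: 0% = full reaction with DMSO carrier and 100% = background rate without enzyme reaction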
MK inhibit: S. pneumoniae mevalonate kinase inhibition | purified MK, PK/LDH-coupled NADH absorbance 340 nm | inhibition, % at 10 µM | 65,000 compounds, 0.48% hits | AID 555;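 active = ranked among the strongest by inhibition in the single 10 µM screen, a fixed top-ranked set picked for dose follow-up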
Fluor 339 460: intrinsic fluorescence of library compounds, ex339/em460 – biochemical, MLSMR library, data from DPM-DC assay, artefact control, profiling panel; compound autofluorescence, ex339/em460 nm, NADH buffer; stronger effect = higher value; 1 = no-compound wells, NADH background; fluorescence fold increase at 10 µM; AID 709; 65,000 compounds, 5.5% hits;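 active = at 10 µM, mean starting fluorescence two-fold or more over control wells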;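 also: signal is the first read of a kinetic run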
DPM-DC inhibit: inhibitors of Streptococcus pneumoniae diphosphomevalonate decarboxylase; calls only at 10 µM; 65,000 compounds, 0.49% hits; AID 556; purified DPM-DC, PK/LDH coupled NADH fluorescence;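 active = the 320 compounds with the highest percent inhibition in the single-dose primary screen, excluding strongly autofluorescent ones, cut at about 32% in these data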;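 also: kinetic rate of NADH fluorescence loss reporting ADP formed by the decarboxylase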
NADH coupling: inhibition of NAD/NADH coupling enzymes, library profiling | 65,000 compounds, 0.02% hits | coupled PK/LDH NADH assays, four targets | IC50, µM (top dose mostly 10 µM), for the others: at the top dose inhibition;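 active = single-dose screening hits from any of four coupled enzyme assays that gave an IC50 when retested across doses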;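 also: the DPM-DC format reads NADH fluorescence rather than 340 nm absorbance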
A340 absorber: compound absorbs light at 340 nm; fold change at 10 µM; 65,000 tested, under 10 active; compound absorbance at 340 nm, fold over control;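 active = at 10 µM dose, initial 340 nm absorbance at least 2 fold that of control wells; inactive = change under 2 fold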;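 also: initial absorbance extrapolated from kinetic A340 decline of NADH oxidation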
The depositor's hits bear a star; i = inactive; x = no result shown; + = active, no number.

SMILES | PMK inhibit | MK inhibit | Fluor 339 460 | DPM-DC inhibit | NADH coupling | A340 absorber
CC(C)(C)NS(=O)(=O)c1ccc(NS(=O)(=O)c2ccc(F)cc2)cc1 | 26.0* | 7.0 | 1.08 | i | 11.0% | 1.06
Cc1noc(C(=O)N2CC3(C)CC2CC(C)(C)C3)c1Cl (configuration not stated) | 5.0 | 1.0 | 1.08 | i | 2.0% | 1.07
CCC(Sc1nccn1C)C(=O)Nc1cccc2ccccc12 (configuration not stated) | 41.0* | 1.0 | 1.08 | i | 14.0% | 0.99
CN(C)C(=O)N1CCCC(C(=O)NCc2cccs2)C1 (configuration not stated) | 21.0 | 0.0 | 0.98 | i | 7.0% | 0.99
COc1ccccc1C(=O)Nc1ccc2oc(-c3ccc(F)cc3)nc2c1 | 11.0 | 2.0 | 2.21* | x | 7.0% | 1.17
Cc1nnc2sc(-c3ccc(NC(=O)c4cccnc4)cc3)nn12 | 11.0 | 18.0 | 1.06 | i | 10.0% | 1.12
Cc1cccn2c(=O)c3cc(C(=O)NCc4ccccc4)c(=N)n(CCCN4CCOCC4)c3nc12 | 11.0 | 0.0 | 5.18* | x | 6.0% | 1.02
COc1cc(CN2CCC(C(=O)N3CCN(c4ccccc4F)CC3)CC2)ccc1O | 0.0 | 6.0 | 1.94 | i | 2.0% | 1.06
CC(C)n1c2ccccc2c2nc3ccccc3nc21 | 0.0 | 0.0 | 2.69* | i | 5.0% | 1.1
CN(C)c1nc(Oc2ccc(=O)[nH]n2)nc(N2CCCCC2)n1 | 6.0 | 9.0 | 1.04 | i | 5.0% | 1.02
CCOc1ccc(S(=O)(=O)Nc2ccccc2C(=O)NCc2ccco2)cc1 | 12.0 | 0.0 | 4.92* | x | 6.0% | 1.02
CCOc1ccccc1OCC(=O)Nc1ccc(N2CCCCC2)cc1 | 0.0 | 4.0 | 1.06 | + | 16.0% | 1.02
Cn1c2ccccc2c2ncn(CCCN3CCOCC3)c(=O)c21 | 8.0 | 1.0 | 2.39* | i | 6.0% | 1.01
C=CCn1c(N)c(C(=O)Nc2ccccc2)c2nc3ccccc3nc21 | 2.0 | 0.0 | 1.41 | i | 1.0% | 1.06
COc1cccc(NS(=O)(=O)c2ccc3[nH]cc(C(=O)NCCN4CCOCC4)c(=O)c3c2)c1 | 16.0 | 7.0 | 1.4 | i | 8.0% | 1.08
FC(F)(F)c1cc(-c2ccco2)nc(-n2nc(C(F)(F)F)cc2C2CC2)n1 | 12.0 | 5.0 | 3.42* | i | 11.0% | 1.04
CC1=CC(C)(C)N=C(Nc2ccc(C)cc2)S1 | 6.0 | 0.0 | 1.13 | i | 2.0% | 1.05
O=C1CSC(c2nn(-c3ccccc3)cc2-c2cc3ccccc3oc2=O)N1Cc1ccco1 (configuration not stated) | 14.0 | 8.0 | 2.28* | x | 11.0% | 1.14
Cc1nn(Cc2ccccc2)c2c1C(c1ccncc1)C(C#N)=C(N)O2 (configuration not stated) | 31.0* | 8.0 | 1.05 | i | 4.0% | 0.98
CCCCOCCCNC(=O)CN1C(=O)c2ccccc2C1=O | 2.0 | 8.0 | 1.08 | i | 3.0% | 1.02
O=C(O)c1c(Cl)c(Cl)c(Cl)c(Cl)c1C(=O)N1CCOCC1 | 12.0 | 11.0 | 1 | i | 3.0% | 0.99
c1ccc2nc(N3CCOCC3)c(N3CCOCC3)nc2c1 | 5.0 | 16.0 | 1.11 | i | 7.0% | 1.09
CCc1cc(=O)oc2c(CN3CCN(C)CC3)c(O)c(Cl)cc12 | 3.0 | 0.0 | 2.47* | x | 1.0% | 1.03
COC(=O)c1ccc(COc2ccc(C3C4=C(CCCC4=O)Nc4onc(C)c43)cc2)cc1 (configuration not stated) | 9.0 | 0.0 | 2.38* | i | 5.0% | 1
CCCCOc1ccc(C2(C)CC(=O)NC2=O)cc1 (configuration not stated) | 14.0 | 5.0 | 1.05 | i | 6.0% | 1.03
SMILES | PMK inhibit | MK inhibit | Fluor 339 460 | DPM-DC inhibit | NADH coupling | A340 absorber
CC(=O)Nc1c(O)n(C)c2ccccc12 | + | 11.0 | 0.99 | i | 8.0% | 0.98
CCOc1ccc(N(CC(=O)NC2CCCC(C)C2C)S(=O)(=O)c2c(C)noc2C)cc1 (configuration not stated) | 9.0 | 8.0 | 1.02 | + | 6.0% | 0.99
CCn1c(=O)c(C2=NS(=O)(=O)c3ccccc3N2)c(O)c2ccccc21 | 12.0 | 0.0 | 2.48* | i | 11.0% | 1.1
COc1ccc(CCNC(=O)c2ccc(NS(=O)(=O)c3c(C)noc3C)cc2)cc1OC | 9.0 | 4.0 | 1.11 | i | 4.0% | 1.01
O=C(O)c1ccccc1NCN1C(=O)C2CC=C(Cl)CC2C1=O (configuration not stated) | 12.0 | 0.0 | 2.6* | i | 9.0% | 1.02
Cc1ccc2nc(C3CCN(C(=O)c4ccco4)CC3)[nH]c2c1 | 15.0 | 10.0 | 1.1 | i | 9.0% | 0.98
COc1ccc(-c2nnn(CCc3nn[nH]n3)n2)cc1OC | 7.0 | 0.0 | 1.06 | i | 1.0% | 0.98
Clc1cccc(-c2ccc(/C=N/n3cnnc3)o2)c1 | 0.0 | 7.0 | 1.23 | + | 3716µM* | 1.26
Cc1ccc(C(=O)C(C)OC(=O)C2CC(=O)N(C3CCCCC3)C2)cc1 (configuration not stated) | 11.0 | 7.0 | 1.08 | i | 6.0% | 0.99
O=C(NCc1cccs1)C1CCCN(S(=O)(=O)c2cccc3cccnc23)C1 (configuration not stated) | 0.0 | 10.0 | 1.05 | i | 3.0% | 1.08
COc1cc2cc(CN(CCO)S(=O)(=O)c3ccccc3Cl)c(=O)[nH]c2cc1OC | 6.0 | 8.0 | 3.08* | i | 15.0% | 1.02
O=C(O)CCc1nn2c3ccccc3nc2n(CCN2CCCCC2)c1=O | 20.0 | 0.0 | 4.42* | x | 10.0% | 1.02
CCOC(=O)CNC(=O)CSc1nnc(-c2ccccc2OC)n1CC | 0.0 | 0.0 | 1.21 | i | 0.0% | 1.08
COC(=O)c1cnn2c(C)c(Cc3cccc(F)c3)c(C)nc12 | 11.0 | 4.0 | 2.1* | x | 8.0% | 1.1
COCCn1c(SCC(=O)NCc2ccc3c(c2)OCO3)nnc1-c1c[nH]c2ccccc12 | 3.0 | 3.0 | 1.08 | i | 2.0% | 1.03
CN(CCc1ccccn1)C(=O)Nc1ccc(F)cc1 | 17.0 | 8.0 | 1 | i | 8.0% | 1.07
CC1(C)Cc2c(C#N)c(SCc3ccccc3)nc(N3CCOCC3)c2CO1 | 2.0 | 5.0 | 1.14 | i | 3.0% | 1.07
COc1ccc(C(=O)CSc2nc3nc(C)cc(C)c3c(=O)[nH]2)cc1OC | 5.0 | 0.0 | 1.16 | i | 2.0% | 1.07
CCCCOc1ncnc2c1[nH]c1ccccc12 | 0.0 | 0.0 | 2.34* | i | 3.0% | 1.06
CNc1oc(-c2ccc(Cl)cc2)nc1C#N | 14.0 | 0.0 | 2.38* | x | 7.0% | 1.05
COc1cc(C(c2nnnn2C(C)(C)C)N2CCN(C)CC2)cc(OC)c1OC (configuration not stated) | 23.0 | 0.0 | 1.03 | i | 8.0% | 1.01
O=C(OCC#CCSc1nc2ccccc2s1)c1ccco1 | 4.0 | 8.0 | 1.07 | i | 2.0% | 1.01
O=C(O)c1ccc(C2CCCCC2)cn1 | 1.0 | 0.0 | 1.06 | i | 0.0% | 0.99

Assay outcomes: PubChem BioAssay, SRMLSC
